Compound activity deposited in PubChem by National Center for Advancing Translational Sciences (NCATS).
An excerpt weighted towards active compounds, which were near 20% of everything screened.
Pf growth 96h = inhibits malaria parasite growth, 96 h; Potency, µM (highest dose often 28.7 µM), without a hit: top-dose activity change, negative = inhibition, hits mostly inhibitors; P. falciparum luciferase reporter growth, 96 h; 6.9% of 320,000 active; also: potency is read from the fitted curve at half-maximal effect; % is scaled to controls: 0 for no effect and ±100 for the full control effect
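Delayed-death screen, second-generation endpoint: infected erythrocytes, 2% hematocrit, 0.05% parasitemia final; 96 hours at 37 C, 5% CO2; luciferase detection reagent; luminescence decrease equals reduced growth.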
Cycloheximide cs = affects cycloheximide protein synthesis inhibition readout, counter-screen. cell reporter, cycloheximide protein synthesis inhibition counterscreen. max response, %. 12% of 300,000 active; in the data active = max response mostly above about 13%, no sharp cut-off; inactive = mostly below about 14%; also: read at 38.3 µM for the half of the compounds with a filed dose; 0% is about no effect
HCMV antiviral = blocks human cytomegalovirus replication. HFF cells, HCMV-luciferase reporter, 72 h; active compounds read low. activity change, negative = inhibition, % at 57.5 µM. 4.5% of 410,000 active; in the data active = activity change below about -60%; inconclusive = no clear call, values can overlap the other calls; inactive = above about -39%; also: % is scaled to controls: 0 for no effect and ±100 for the full control effect
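Steps: HFFs plated, 16 h 37C; compounds added; HCMV-luciferase added to MOI 1 PFU/cell; 72 h 37C; OneGlo reagent, 5 min room temperature; luminescence read, normalized to controls.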
Pf growth 48h = inhibits P. falciparum growth in the first generation, 48 h; P. falciparum luciferase growth in erythrocytes, 48 h; Potency, µM (doses to about 28.7 µM), inactives show at the top dose activity change, negative = inhibition, most hits filed as inhibitors; 5.9% of 310,000 active; AID 504832; also: potency is read from the fitted curve at half-maximal effect; % is scaled to controls: 0 for no effect and ±100 for the full control effect
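A one-generation exposure of luciferase-tagged malaria parasites in RPMI 1640/Albumax erythrocyte culture, 37 C and 5% CO2. Inhibition is inferred from decreased luminescence after adding detection reagent.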
Shiga inhibitor = blocks Shiga toxin action in Vero cells; 9.2% of 290,000 active; AID 2315; Vero cells, Shiga toxin protein synthesis inhibition reporter; inhibition, % at 38.7 µM; in the data active = inhibition mostly above about 28%, no sharp cut-off; inactive = mostly below about 43%; also: 0% is about no effect
* hit, by the source's call; i = inactive; ? = inconclusive; nt = no result shown; [ ] = dose if it differs, or a comment. Unless noted, calls follow the shape of the dose curve; as a rule, active = well fitted inhibition curve with a large enough effect; inconclusive = small, poorly fitted or top-dose-only effect, or another doubt; inactive = no such curve, though single readings can be large or run the other way.

SMILES | Pf growth 96h | Cycloheximide cs | HCMV antiviral | Pf growth 48h | Shiga inhibitor
COc1cc(O)c(C(CC(=O)N2CCN(c3ccccc3)CC2)c2ccc3c(c2)OCO3)c(OC)c1 (stereo not drawn) | ? | 9 | ? | ? | -5
Cc1c(Cl)cccc1NC(=S)Nc1ccc2[nH]c(=O)[nH]c2c1 | -12% | 3 | -28 | -18% | -1
Cc1ccc(NC(=O)OCc2cc(-c3ccccc3)on2)cc1 | 33% | 38* | 68 | 28% | 75*
O=C(CC1C(=O)NC2CCCCC2N1C(=O)c1ccc(F)cc1)Nc1ccccc1 (stereo not drawn) | nt | -7 | -36 | ? | -21
CN(C)c1ccc(C=c2c3ccccc3n3c2c2c([n+]3C)CCCC2)cc1 | nt | nt | -99* | nt | nt
Oc1c(CN2CCOCC2)cc(CN2CCOCC2)c(O)c1O | nt | nt | -8 | nt | nt
Clc1ccc(CN2CC[C@H]3C=CCc4cccc(c43)C2)cc1 | 1.9µM* | nt | -16 | 3.7µM* | nt
NC(=S)N/N=C/c1cccnc1 | -12% | nt | nt | -10% | nt
c1ccc(Cc2noc(CN3CCC(CN4CCOCC4)CC3)n2)cc1 | ? | 5 | -31 | 14% | 2
CN(C)CCN(C(=O)c1ccc(S(=O)(=O)N(C)CC2CCCO2)cc1)c1nc2cc3c(cc2s1)OCO3 (stereo not drawn) | -12% | 25* | 68 | 10% | 9
CCOc1ccc(CNC(=O)c2cccc(NC(=O)C3=C(C)OCCS3)c2)cc1 | ? | 17* | ? | ? | 8
COc1ccc(/C=C/C(=O)c2ccccc2)cc1Cn1nnc2ccccc21 | ? | 27* | -34 | ? | 27*
CC(C)(C)c1nnc2sc(SCC(=O)c3cccs3)nn2c1=O | -8% | 14 | 89 | -18% | 14
CN(C)c1ccc(NC(=O)CN2CCN(CC(=O)Nc3ccc(F)cc3)CC2)cc1 | 1% | 19* | 75 | 5% | 11
CCN(CC)CCOC(=O)c1ccc(NC(=O)CCCN2C(=O)/C(=C\c3cccs3)SC2=S)cc1 | 4.1µM* | 10 | 17 | 2.3µM* | -11
O=C(Nc1ccn(Cc2c(F)c(F)c(F)c(F)c2F)n1)c1ccc(COc2ccccc2Cl)cc1 | ? | 2 | -14 | nt | -5
COC(=O)[C@H](CC(C)C)NS(=O)(=O)N[C@@H](CC(C)C)C(=O)OC | 36% | nt | 7 | 31% | nt
Cc1ccc(N2C(=O)CC(N3CCN/C3=C3\CC/C(=C\c4ccccc4)C3=O)C2=O)cc1 (stereo not drawn) | 9% | 3 | -13 | -19% | -7
Cc1cc(NC(=S)Nc2ccc(C)c(Cl)c2)n[nH]1 | 19% | 68* | -17 | 33%[1.15 µM] | 133*
COc1cccc2cc(C(=O)Nc3ccccc3Cl)/c(=N/NS(=O)(=O)c3ccccc3)oc12 | 7% | 16 | -12 | 0% | 4
CCOC(=O)c1ccccc1NC(=O)N(C(C)C)C1CCN(C(C)=O)CC1 | nt | nt | 13 | nt | nt
COCCN(C(=O)COC(=O)/C(=C/c1ccccc1)NC(C)=O)c1c(N)n(Cc2ccccc2)c(=O)[nH]c1=O | 10% | -2 | -11 | 5% | -4
CN(C)c1ccc(C=c2c3ccccc3n3c2cc(-c2ccc(Cl)cc2)[n+]3C)cc1 | nt | nt | -99* | nt | nt
Nc1nc(Cl)nc2ccc(Br)cc12 | 168% | 67* | -37 | 132% | 53*
Cc1ccc(S(=O)(=O)Nc2cc(C(=O)NCCN(C)C)ccc2N2CCCC2)cc1 | 8.3µM* | -4 | -22 | -3% | -8
SMILES | Pf growth 96h | Cycloheximide cs | HCMV antiviral | Pf growth 48h | Shiga inhibitor
CCCCOc1cccc(C(=O)Nc2ccc(S(=O)(=O)Nc3nnc(CC)s3)cc2)c1 | ? | -2 | 55 | -1% | -6
Cc1cc(C(=O)c2ccc3ccccc3c2)c(C)o1 | nt | nt | 10 | nt | nt
O=C(CCCN1C(=O)/C(=C\c2cccs2)SC1=S)Nc1cccnc1 | 54% | -2 | -93* | -15% | 4
COC(=O)C1CCN(C(=O)c2sc3nc(-c4ccc(F)cc4)cn3c2C)CC1 | ? | 16* | 15 | -27% | 37*
CC(C)(C)N(Cc1ccccc1)C(=O)c1ccc2c(c1)OCCO2 | -7%[5.75 µM] | 2 | -13 | -30% | 45
O=C(CSc1nc2[nH]ncc2c(=O)[nH]1)NCCc1ccccc1 | 4% | 0 | -19 | 16% | -12
CS(=O)(=O)c1ccc(Cl)c(NC(=O)c2ccc3ccccc3c2)c1 | ? | -1 | -13 | 36% | -12
CN(NC(=O)C(C)(C)C)c1nc(-c2ccccc2)nnc1C(F)(F)F | 23% | -3 | -63* | nt | -3
CCN(CC(=O)Nc1ccc(NC(C)=O)cc1)C(=O)Cc1ccc(Cl)c(Cl)c1 | ? | 8 | -64* | -2% | -3
Cc1cc(C)c(/C=C/c2onc(C)c2S(=O)(=O)N2CCC(C(=O)NCc3ccco3)CC2)c(C)c1 | nt | nt | -39 | nt | nt
Oc1ccc(-c2nc3c4c(ncn3n2)-c2ccccc2CC42CCCC2)cc1 | -1% | -5 | -65* | -8% | -6
C/C(=N\NC(=S)NCc1ccccc1)c1ccc(C(C)(C)C)cc1 | ? | 12* | 17 | 9.3µM* | -7
CCc1ccc2nc(N(CCN(CC)CC)C(=O)c3cccs3)sc2c1 | nt | nt | -16 | nt | nt
COc1ccc(CN(C)CC(=O)Nc2ccccc2C(F)(F)F)cc1 | -23% | -1 | -31 | 2% | 7
CCN(Cc1ccncc1)C(=O)C1CCN(S(=O)(=O)c2cccs2)CC1 | -17% | -1 | -107* | nt | -3
Cc1ccc(N(CC(O)CON=C2c3ccccc3-c3ccccc32)S(C)(=O)=O)cc1 (stereo not drawn) | ? | -1 | -24 | ? | -1
CC(C(=O)NCc1ccccc1)N1Cc2ccccc2C1=O (stereo not drawn) | nt | nt | -12 | nt | nt
O=C(c1ccc(S(=O)(=O)Cc2ccccc2Cl)c([N+](=O)[O-])c1)N1CCOCC1 | 8% | -2 | -69* | ? | -4
CC(=Nc1cccc(C)c1)c1sc2ccccc2c1O | 216% | 45* | 187 | 118% | 109*
COc1ccc(C2C(C(C)=O)=C(C)N=c3s/c(=C/c4ccc5c(c4)OCO5)c(=O)n32)cc1 (stereo not drawn) | ? | 3 | nt | 13µM* | 22
Cc1ccc(Nc2cc(-n3cccn3)ncn2)c(C)c1 | -26% | 28* | 77 | nt | 22
COc1ccc2c(=O)c3c(=O)n(Cc4ccco4)c(-c4cc(OC)c(OC)c(OC)c4)nc3oc2c1 | 1.7µM* | 1 | 57 | 1.9µM* | 14
COc1ccc2ccc(O)c(CN(C)CC(=O)Nc3ccccc3C(F)(F)F)c2c1 | ? | -4 | -2 | 12µM* | 16
CC(C)C(=O)Nc1nnc(SCC(=O)NCc2ccco2)s1 | 26% | -2 | -23 | 6% | -15
